Measurements published in PubChem BioAssay (EPA / NIEHS).
Inconclusive results are not listed. Active and inactive are the calls of the source. The calls were made as follows: active = hit-call score of the fitted dose curve at least 0.9, where 1 is the maximum; inconclusive = response in the unintended direction; inactive = score below 0.9.

Each compound was assayed on Glyceraldehyde-3-phosphate dehydrogenase (Homo sapiens) (UniProt P04406) (assay: CLD_GAPDH_24hr: CellzDirect (CLD) Gene Expression Assay for Baseline Control (Glyceraldehyde 3-phosphate dehydrogenase) at 24 hours (AID 2283692)).
Glyceraldehyde-3-phosphate dehydrogenase (Homo sapiens), sequence (P04406 whole entry, looked up): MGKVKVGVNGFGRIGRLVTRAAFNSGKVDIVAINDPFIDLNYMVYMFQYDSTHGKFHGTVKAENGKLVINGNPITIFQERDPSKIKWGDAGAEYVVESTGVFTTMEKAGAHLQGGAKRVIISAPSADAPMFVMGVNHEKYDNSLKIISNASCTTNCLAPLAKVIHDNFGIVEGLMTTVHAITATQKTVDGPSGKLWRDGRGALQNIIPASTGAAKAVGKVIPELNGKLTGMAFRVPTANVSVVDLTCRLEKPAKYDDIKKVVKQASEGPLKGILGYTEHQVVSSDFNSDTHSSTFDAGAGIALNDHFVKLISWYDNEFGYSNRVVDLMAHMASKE
Experimental: CLD_24hr is a cell-based, multiplexed-readout assay that uses hepatocyte, a human liver primary cell, with measurements taken at 24 hours after chemical dosing in a 96-well plate.CLD_GAPDH_24hr is one of 16 assay component(s) measured or calculated from the CLD_24hr assay. It is designed to make measurements of mRNA induction, a form of inducible reporter, as detected with chemiluminescence signals by Quantitative Nuclease Protection Assay (qNPA) technology.Data from the assay component CLD_GAPDH_24hr was analyzed at the endpoint, CLD_GAPDH_24hr, in the positive analysis fitting direction relative to DMSO as the negative control and baseline of activity. Using a type of inducible reporter, gain-of-signal activity can be used to understand changes in the reporter gene as they relate to the gene GAPDH. Furthermore, this assay endpoint can be referred to as a secondary readout, because this assay has produced multiple assay endpoints where this one serves a background control function. To generalize the intended target to other relatable targets, this assay endpoint is annotated to the background measurement intended target family, where subfamily is baseline control.
Human hepatocyte cultures were treated daily for two consecutive days with fresh dosing solutions containing appropriate concentrations of the 320 ToxCast chemicals (chemical identities were blinded to CellzDirect and other ToxCast collaborators), vehicle control (0.2% DMSO), and positive control inducers as summarized in Table 1. Due to the large number of treatment groups and chemicals examined, the ToxCast chemicals were divided into two groups (spanning two independent cultures of hepatocytes from separate donor preparations (Hu778: ToxCast plates 1 and 2; Hu776: ToxCast plates 3 and 4). Each preparation of human hepatocyte cultures was treated with respective vehicle control, medium only control, set of six positive controls/reference chemicals for the five hepatic receptor pathways, and a subset of eight of the ToxCast chemicals (indoxacarb, pyrithiobac-sodium, norflurazon, cyhalofop-butyl, methomyl, thiram, acetochlor, and propiconazole). These replicate data, coupled with internal replicates designed within the blinded ToxCast chemical library, provided additional data to evaluate interindividual differences between hepatocyte preparations and their potential impact on chemical profiles.Cell morphology and integrity were evaluated using phase-contrast microscopy as an indicator of hepatocyte cell health (Tyson & Green, 1987). Cultures for each treatment group (i.e., media, vehicle [0.2% DMSO], positive control inducers [multiple concentrations], and the ToxCast chemicals [multiple concentrations]) were observed and cell morphology was assessed relative to vehicle control cultures at each harvest time point (0, 6, 24, or 48 h). […] Images were evaluated at the conclusion of the study to assess changes in cell integrity and account for the effects of chemical exposure on uncharacteristic changes in concentration-dependent gene expression profiles. The results from these determinations of apparent cytotoxicity were annotated (yes/no) alongside the corresponding qNPA data for reference.At the conclusion of each treatment period, hepatocyte cultures (96-well) were washed with 1 volume of HBSS, lysed by addition of 25 ul ArrayPlate lysis buffer (HTG, Tucson, AZ), and 70 ul/well of Denaturation Oil, denatured by incubation at 95C for 10 min, and frozen at approximately -70C until analysis by nuclease protection assay (qNPA) (Roberts et al., 2007). For qNPA analysis, cell lysates were thawed at 50C for approximately 30 min, qNPA probes were added, and samples were incubated at 95C for 10 min to begin the detection process by denaturing the target RNA, dissociating the duplexes and secondary structure hybridization. At the conclusion of the hybridization period, S1 nuclease reagent was added to each sample to digest all nonprotected nucleotides at 50C for 60-90 min. […]
With Cc1[nH]c(=O)n(C(C)(C)C)c(=O)c1Cl the outcome was “inactive”.
For Cc1cc(C)nc(NC(=O)NS(=O)(=O)c2ccccc2C(=O)OC2COC2)n1, the outcome was “inactive”.
O=C(O)COc1ccc(Cl)cc1Cl was tested, and the outcome was “inactive”.
With O=C(O)C(F)(F)C(F)(F)C(F)(F)C(F)(F)C(F)(F)C(F)(F)C(F)(F)F the outcome was “inactive”.
O=C1c2ccccc2C(=O)N1SC(Cl)(Cl)Cl was tested, and the outcome was “inactive”.
CCOCN(C(=O)CCl)c1c(C)cccc1CC was tested, and the outcome was “inactive”.
COc1cc(OC)nc(NC(=O)NS(=O)(=O)c2cc(NC=O)ccc2C(=O)N(C)C)n1 was tested, and the outcome was “inactive”.
CNC(=O)Oc1ccccc1OC(C)C was tested, and the outcome was “inactive”.
CN1CSC(=S)N(C)C1 was tested, and the outcome was “inactive”.
For CCOc1nc(NC)nc(NC(=O)NS(=O)(=O)c2ccccc2C(=O)OC)n1, the outcome was “inactive”.
With C#CCN1C(=O)COc2cc(F)c(N3C(=O)C4=C(CCCC4)C3=O)cc21 the outcome was “inactive”.
COC(=O)c1ccccc1CS(=O)(=O)NC(=O)Nc1nc(OC)cc(OC)n1 was tested, and the outcome was “inactive”.
Oc1cc(Cl)ccc1Oc1ccc(Cl)cc1Cl was tested, and the outcome was “inactive”.
For N#Cc1c(Cl)c(Cl)c(Cl)c(C#N)c1Cl, the outcome was “inactive”.
Oc1ccc(Cl)cc1Cc1ccccc1 was tested, and the outcome was “inactive”.
With CCC(C)(NC(=O)c1cc(Cl)c(C)c(Cl)c1)C(=O)CCl (configuration not stated) the outcome was “inactive”.
In the case of O=C(Nc1ccccc1)Nc1cnns1, the outcome is reported as “inactive”.
In the case of N#CN, the outcome is reported as “inactive”.
In the case of CC(C)N(C(=O)COc1nnc(C(F)(F)F)s1)c1ccc(F)cc1, the outcome is reported as “inactive”.
COC(=O)c1ccccc1S(=O)(=O)NC(=O)Nc1nc(C)nc(OC)n1 was tested, and the outcome was “inactive”.
For O=S(=O)(O)C(F)(F)C(F)(F)C(F)(F)C(F)(F)C(F)(F)C(F)(F)C(F)(F)C(F)(F)F, the outcome was “inactive”.
With OCCOc1ccccc1 the outcome was “inactive”.
For [2H]C1([2H])[n+]2ccccc2-c2cccc[n+]2C1([2H])[2H], the outcome was “inactive”.
For CNC(=O)CSP(=S)(OC)OC, the outcome was “inactive”.
With O=[N+]([O-])/N=C1\NCCN1Cc1ccc(Cl)nc1 the outcome was “inactive”.
CNC(=O)Oc1cccc(N=CN(C)C)c1 was tested, and the outcome was “inactive”.
With COP(=O)(OC)OC=C(Cl)Cl the outcome was “inactive”.
